Data: ChEMBL document CHEMBL1157539, “Thousands of chemical starting points for antimalarial lead identification” (Nature, 2010)

How the values were obtained:
Format in all cases: functional
Plasmodium falciparum [1] = assay: GSK_TCMDC: Inhibition of Plasmodium falciparum 3D7 in whole red blood cells, using parasite LDH activity as an index of growth. Test compounds present at 2uM
Plasmodium falciparum [2] = assay: GSK_TCMDC: Inhibition of Plasmodium falciparum Dd2 in whole red blood cells, using parasite LDH activity as an index of growth. Test compounds present at 2uM
HepG2 = assay: GSK_TCMDC: Percent inhibition of human HepG2 cell line. Test compounds present at 10uM.

Compound | Inhibition (Plasmodium falciparum [1]) | Inhibition (Plasmodium falciparum [2]) | Inhibition (HepG2)
COc1cccc(CN2CCCC(CCC(=O)Nc3ccc(C(F)(F)F)cc3)C2)c1O (stereo unspecified) | 98% | 97% | 15%
Brc1ccc(Nc2ccnc3cc(-c4nccs4)ccc23)cc1Oc1ccnc2cc(-c3nccs3)ccc12 | 91% | 83% | 15%
CC(Cc1ccc(Cl)cc1)Nc1nc(NC2CCCC2)nc(N2CCC(C#N)(c3ccccc3)CC2)n1 (stereo unspecified) | 99% | 95% | 15%
COc1ccc(Nc2nc(N)c3cc(OC)c(OC)cc3n2)cc1OC.Cl | 99% | 5% | 0%
Cl.c1ccc(COc2ccc(Nc3ncnc4ccc(-c5ccc(CN6CCSCC6)o5)cc34)cc2)cc1 | 94% | 4% | 4%
CN1CCN(c2ccnc3ccc(NC(=O)Nc4cccc5c(Br)cccc45)cc23)CC1.Cl | 100% | 96% | 7%
C[C@H](Cc1ccc(OCCCCOc2ccc(C[C@@H](C)NC[C@H](O)c3cccc(Cl)c3)cc2)cc1)NC[C@H](O)c1cccc(Cl)c1 | 100% | 92% | 68%
Cc1ccc(NC(=O)Nc2ccc(Cn3ncc(N4CCCNCC4)c(Cl)c3=O)cc2)cc1.O=C(O)C(F)(F)F | 84% | 13% | 35%
Cc1ccc2[nH]c3c(NCCCN(C)C)ncnc3c2c1 | 99% | 0% | 1%
NC1=NC(c2ccccc2)(c2ccccc2)C(=O)N1CCCCc1ccccc1.O=CO | 96% | 81% | 14%
CN1CCC(NCc2cccc(-c3ccc(S(=O)(=O)NCCN4CCCC4)s3)c2)CC1.O=C(O)C(F)(F)F | 91% | 1% | 10%
O=c1cc(NCCCNC(CNCCc2ccccc2)c2cc(Br)cc(Br)c2)[nH]c2ccccc12 (stereo unspecified) | 93% | 53% | 0%
O=C(Nc1cccc(C(F)(F)F)c1)c1cccc2nc(C(F)(F)F)[nH]c12 | 100% | 98% | 81%
O=C(Nc1cccc(C(F)(F)F)c1)Nc1ccc2nonc2c1 | 98% | 76% | 0%
Cl.N#Cc1ccc2c(c1)CCN(CCC1CCC(NC(=O)/C=C/c3ccc4ccccc4c3)CC1)CC2 (stereo unspecified) | 97% | 12% | 20%
CCC(C)NS(=O)(=O)c1ccc2nc(Nc3ccc(C)cc3)n(C3CCCCC3)c2c1 (stereo unspecified) | 97% | 97% | 0%
CC(C)(C)c1cc([N+](=O)[O-])cc(C(=O)Nc2ccccc2C(F)(F)F)c1O | 96% | 99% | 74%
Cc1noc(-c2ccc3c(c2)CCN(CCC2CCC(NC(=O)/C=C/c4ccc(F)cc4)CC2)CC3)n1.Cl (stereo unspecified) | 91% | 39% | 44%
COc1ccc(C(=O)CCC(=O)N(Cc2ccc(-c3ccc(CNCCc4ccc(S(C)(=O)=O)cc4)cn3)cc2)C(C)CN(C)C)cc1F.O=C(O)C(F)(F)F (stereo unspecified) | 98% | 85% | 13%

Compound | Inhibition (Plasmodium falciparum [1]) | Inhibition (Plasmodium falciparum [2]) | Inhibition (HepG2)
CC(C)c1cn2c3c(cc(C(=O)N[C@@H](Cc4ccccc4)[C@H](O)CNC4CCCCC4)cc13)N(C)S(=O)(=O)CC2.O=CO | 98% | 99% | 9%
CC(CN1CCN(C)CC1)C(=O)Nc1ccc(-c2ccc(-c3nc4ccccc4[nH]3)s2)cc1 (stereo unspecified) | 100% | 79% | 5%
CCN(CCCN1CCCCC1)c1cc(C)nc(Nc2ccc(F)c(C(F)(F)F)c2)n1.O=C(O)C(F)(F)F | 100% | 93% | 32%
O=C(/C=C/c1ccc(Cl)c(Cl)c1)NCCCCCN1CCC(NC(=O)NCCc2ccccc2)CC1 | 100% | 7% | 23%
c1cc(CNc2ncc(-c3ccsc3)c(-c3nccs3)n2)ccn1 | 89% | 81% | 18%
CC(C)Oc1cc2c(cc1NS(=O)(=O)c1ccc(-c3ccc(Cl)s3)cc1F)CCN(C)CC2.Cl | 99% | 1% | 23%
O=C(Nc1cccc(-c2cccc(-c3nc4cc(C(F)(F)F)ccc4[nH]3)c2)c1)c1cccnc1 | 100% | 70% | 57%
Br.C=CCNC(CCCCC)c1ccc(OCCOc2ccc(C(CCCCC)NCC=C)cc2)cc1 (stereo unspecified) | 88% | 48% | 100%
COc1ccc(CNc2nc(NCc3ccc(C(F)(F)F)cc3)c3cc(OC)c(OC)cc3n2)cc1OC | 100% | 100% | 80%
CCOc1cccc(C2c3c(oc4ccccc4c3=O)C(=O)N2CCN(CC)CC)c1 (stereo unspecified) | 100% | 66% | 5%
CC(CNc1nc(NCC(c2ccccc2)c2ccccc2)c2nc[nH]c2n1)c1ccccc1 (stereo unspecified) | 93% | 24% | 5%
CC(C)N1CCC(N(Cc2ccc(-c3ccc(Cl)cc3)cc2)C(=O)Cn2c(CCc3cccc(F)c3F)nc(=O)c3ccccc32)CC1.O=C(O)C(O)C(O)C(=O)O | 86% | 70% | 61%
C=CCOC1OC(COC(c2ccccc2)(c2ccccc2)c2ccccc2)C(OC(C)=O)C(OC(C)=O)C1NC(C)=O (stereo unspecified) | 93% | 66% | 0%
COc1ccc2nccc([C@@H](O)CN3CCC(NCc4cc5sccc5nc4C(F)(F)F)CC3)c2c1.O=C(O)C(=O)O | 89% | 67% | 22%
COc1cccc(C(=O)NC(c2ccccc2OC)c2cc(Cl)c3cccnc3c2O)c1 (stereo unspecified) | 91% | 36% | 58%
COc1ccc2c(=O)c(I)c(C)[nH]c2c1 | 96% | 96% | 27%
COc1ccc(NC(=O)[C@H](Cc2ccccc2)Nc2cc(C)nc(NCCc3ccc(F)cc3)n2)cc1.O=C(O)C(F)(F)F | 100% | 82% | 17%
O=C(Nc1ccc(Cl)c(Cl)c1)Nc1ccc(F)c([N+](=O)[O-])c1 | 100% | 96% | 49%
COc1cc2nc(NCCn3cccn3)nc(NCCc3ccccc3)c2cc1OC | 100% | 100% | 12%

Compound | Inhibition (Plasmodium falciparum [1]) | Inhibition (Plasmodium falciparum [2]) | Inhibition (HepG2)
CC(C)Oc1cc2c(cc1NS(=O)(=O)c1ccc(-c3cccs3)cc1)CCN(C)CC2.Cl | 88% | 9% | 9%
O=C(Nc1cccc(CN2CCCN(Cc3cccc(Cl)c3)CC2)c1)c1ccc(Br)cc1.O=C(O)C(F)(F)F | 92% | 16% | 38%
COC(=O)c1ccc(Nc2nccc(Nc3ccc(Oc4ccccc4)cc3)n2)cc1.Cl | 93% | 15% | 0%
O=C(NCc1cccc(C(F)(F)F)c1)C1CCCN(C(=O)c2ccc(O)c(-c3ccc(Cl)c(Cl)c3)c2)C1 (stereo unspecified) | 94% | 32% | 1%
FC(F)(F)c1ccc2[nH]c(-c3ccc(-c4ccc(CNCC5CCCO5)cc4)cc3)nc2c1.O=C(O)C(F)(F)F (stereo unspecified) | 100% | 100% | 33%
CCNc1cc(C(=O)N[C@@H](Cc2ccccc2)[C@H](O)CNC(C)(C)c2cccc(OC)c2)cc(N2CCCC2=O)c1.O=CO | 100% | 99% | 0%
Cc1ccc(Cn2nc(Cl)c(N3CCCNCC3)cc2=O)cc1NC(=O)Nc1ccc(-c2ccccc2)cc1.O=C(O)C(F)(F)F | 100% | 55% | 90%
CCCC(C)Nc1nc(C)cc(N[C@@H](CC(C)C)C(=O)NCCOc2ccccc2)n1.O=C(O)C(F)(F)F (stereo partly specified) | 93% | 28% | 15%
CCCO[C@H](C(=O)OC)[C@@H](CC1Cc2ccccc2C1)C(=O)NCCC1=CCCCC1 | 93% | 57% | 6%
O=C1C(c2ccccc2)=C(Nc2cccc(OC(F)(F)C(F)F)c2)c2ccccc21 | 96% | 96% | 0%
CCOC(=O)NOC(C(=O)O)c1ccccc1 (stereo unspecified) | 99% | 17% | 4%
CCSc1nc2sc3c(c2c(=O)n1-c1ccccc1)CCN(C)C3 | 83% | 71% | 16%
COc1cc(F)c2ncc(Cl)c(CCN3CCC(NCc4cc5c(cn4)OCCO5)CC3)c2c1.Cl | 89% | 57% | 2%
CSc1cccc(NC(=O)c2cc3ccccc3oc2=O)c1 | 92% | 75% | 0%
Cc1[nH]c(C)c(-c2ccc(OCc3cc(F)cc(F)c3)nc2)c(=O)c1Cl | 97% | 97% | 20%
CC(=O)N1N=C(c2cccs2)Sc2c1nc(-c1ccc(Cl)cc1)n2C(C)=O | 99% | 93% | 3%
Cn1c2c(c3ccccc31)CN(CCC1(c3ccc(Cl)c(Cl)c3)CN(C(=O)Cc3ccccc3)CCO1)CC2 (stereo unspecified) | 95% | 91% | 22%
O=C(CCc1c[nH]cn1)Nc1ccc(-c2ccc(-c3nc4cc(F)ccc4[nH]3)cc2)cc1 | 99% | 58% | 26%
CCc1cn2c3c(cc(C(=O)N[C@@H](Cc4cccc(Cl)c4)[C@H](O)CNC4CCOCC4)cc13)N(C)S(=O)(=O)CC2.O=CO | 98% | 98% | 2%
